Bioassay records deposited in PubChem BioAssay by National Center for Advancing Translational Sciences (NCATS).
Rows were chosen to be rich in hits. Some 12% of all compounds tested hit in one or more screens of this group.
HP1b chromo inh: inhibitors of HP1-beta chromodomain binding to methylated histone tails; P83916; AlphaScreen HP1-beta / biotin-H3K9me3 peptide binding; Potency, µM (highest dose often 114 µM), usual class: inhibitors; hit rate 0.56% among 390,000; AID 540317; also: nearly all actives have a fitted effect of over 70% in size
Target sequence (P83916 whole entry, looked up): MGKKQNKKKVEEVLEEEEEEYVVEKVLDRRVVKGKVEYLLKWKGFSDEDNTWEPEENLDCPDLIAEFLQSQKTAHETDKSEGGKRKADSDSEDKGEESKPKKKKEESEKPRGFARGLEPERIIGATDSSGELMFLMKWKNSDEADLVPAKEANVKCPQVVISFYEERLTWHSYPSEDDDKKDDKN
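Compound inhibition of the preformed complex between 50 nM HP1-beta and 50 nM biotinylated H3K9me3 peptide was read by AlphaScreen. Buffer was PBS pH 7.4 with 0.01% Tween-20. Incubations ran 30 min at room temperature, with 10 ug/mL donor/acceptor beads.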
G9a inh-1: blocks human histone lysine methyltransferase G9a; Q96KQ7; G9a H3K9 monomethylation, AlphaScreen, 2 h; Potency, µM (doses to about 102 µM), actives largely listed as inhibitors; hit rate 8.8% among 350,000; AID 504332; also: nearly all actives have a fitted effect of over 75% in size
Target sequence (Q96KQ7 913-1193 limits assumed): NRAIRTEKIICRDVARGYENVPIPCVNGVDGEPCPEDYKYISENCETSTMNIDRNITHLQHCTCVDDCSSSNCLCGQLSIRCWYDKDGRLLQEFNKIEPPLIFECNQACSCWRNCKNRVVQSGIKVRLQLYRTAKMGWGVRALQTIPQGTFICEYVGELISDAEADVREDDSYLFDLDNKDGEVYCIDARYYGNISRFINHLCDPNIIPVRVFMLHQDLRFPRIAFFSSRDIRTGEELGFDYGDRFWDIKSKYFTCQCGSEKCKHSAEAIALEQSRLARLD
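G9a (20 nM) was preincubated 15 min with compound, then reacted 2 h at room temperature with 500 nM biotin-H3K9 peptide and 20 µM SAM. Monomethyl-H3K9 detected by AlphaScreen using anti-H3K9me1 antibody.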
BAZ2B inh: blocks human BAZ2B; AlphaScreen BAZ2B-H3K14Ac peptide displacement; Potency, µM (doses to about 114 µM), usual class: inhibitors; hit rate 4.4% among 360,000; AID 504333; also: nearly all actives have a fitted effect of over 60% in size
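Inhibition is scored as reduced AlphaScreen emission. The BAZ2B/b-H3(5-23)K14Ac complex (50 nM each) in PBS pH 7.4, 0.01% Tween-20 meets compound (up to 110 uM) for 30 min at RT before bead addition.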
Sfp inh: Sfp phosphopantetheinyl transferase inhibition; Biochemical Sfp PPTase activity, qHTS; Potency, µM, actives largely listed as inhibitors; hit rate 3.5% among 310,000; AID 1490;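 also: the enzyme is Sfp with the accession as filed and its product quenches rhodamine fluorescence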
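Reaction rates are the 30-min fluorescence difference (ex 525, em 598 nm) in wells containing 15 nM Sfp, 5 uM rhodamine-CoA and 12.5 uM BHQ-2-YbbR at pH 7.6 with 10 mM MgCl2.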
JMJD2A Tudor inh: inhibitors of human JMJD2A Tudor domain. hit rate 4.4% among 390,000. AlphaScreen JMJD2A-Tudor / H3K4me3 peptide binding. Potency, µM (titrated, usually from 114 µM), hits mostly inhibitors; also: nearly all actives have a fitted effect of over 50% in size
JMJD2E confirm: confirmation of inhibitors of human JMJD2E demethylase; hit rate 93% among 140; shares compounds with JMJD2A Tudor inh; Recombinant JMJD2E, FDH-coupled NADH fluorescence (FDH is formaldehyde dehydrogenase); AID 2677; Potency, µM (titrated, usually from 56.8 µM), most hits filed as inhibitors
FDH counter: blocks Pseudomonas putida formaldehyde dehydrogenase, flagging JMJD2E artifacts. shares compounds with JMJD2A Tudor inh. FDH enzyme assay, NADH fluorescence kinetic. Potency, µM (titrated, usually from 56.7 µM), most hits filed as inhibitors. hit rate 10% among 140. AID 2680
G9a inh-2: confirmation of human histone methyltransferase G9a inhibitors; shares compounds with JMJD2A Tudor inh; AID 588344; hit rate 89% among 370; G9a H3K9 monomethylation, AlphaScreen, 2 h; Potency, µM, hits mostly inhibitors; also: nearly all actives have a fitted effect of over 65% in size
RGS4 inh: inhibits human RGS4, hit validation; Potency, µM, hits mostly inhibitors; shares compounds with JMJD2A Tudor inh; RGS4 GAP activity, Transcreener GDP fluorescence polarization; hit rate 80% among 25; AID 602388
Target sequence (P49798 whole entry, looked up): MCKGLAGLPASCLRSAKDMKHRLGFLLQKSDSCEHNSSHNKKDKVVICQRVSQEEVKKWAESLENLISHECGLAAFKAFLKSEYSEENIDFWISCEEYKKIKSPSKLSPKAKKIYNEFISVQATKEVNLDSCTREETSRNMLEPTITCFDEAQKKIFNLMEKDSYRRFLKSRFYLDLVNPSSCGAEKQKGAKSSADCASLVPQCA
Hits are given with their value; i = inactive; ? = inconclusive; nt = not tested or not shown; [ ] = dose if it differs, or a comment. Calls follow the shape of the dose curve; as a rule, active = well fitted curve in the direction sought with a large enough effect; inconclusive = small, poorly fitted or top-dose-only effect, or another doubt; inactive = no such curve, though single readings can be large; an effect the other way counts as inactive or inconclusive.

SMILES	HP1b chromo inh	G9a inh-1	BAZ2B inh	Sfp inh	JMJD2A Tudor inh	G9a inh-2	others
CCOC(=O)N1CCc2c(sc(NCc3cccc(F)c3)c2C(=O)Nc2ccc(OC)cc2OC)C1	?	?	?	nt	?	2.5
Clc1cccc2c1CN(C1=NCCN1)C2	nt	nt	nt	i	nt	nt
c1ccc2c(N3CCCCC3)nc(N3CCCCC3)nc2c1	i	i	i	?	i	nt
Cc1ccc(N(Cc2cc(=O)[nH]c3ccccc23)C(=O)c2ccco2)cc1	i	?	?	i	i	22
Cc1csc(NC(=O)c2cccs2)n1	i	i	i	i	i	nt
COc1ccc(N2CCN(Cc3nc(-c4ccc(Cl)cc4Cl)no3)CC2)cc1	?	2.2µM	35µM	i	25µM	4.5
CNC(=O)NC(=O)CSc1ccc(S(=O)(=O)N2CCOCC2)cn1	i	?	i	nt	i	5
CCCCn1cnc2cc(NCc3ccc(OCC)cc3)ccc21	?	2.5µM	22µM	nt	40µM	6.5
O=C(CSc1cn[nH]n1)Nc1cccc(C(=O)O)c1	18µM	0.71µM	i	35µM	8.9µM	1.3
Cc1cc2c(s1)c1cnn(Cc3ccccc3Br)c(=O)c1n2C	nt	nt	nt	nt	i	nt
CCN(Cc1ccncc1)Cc1c(O)ccc2cc(Br)ccc12	?	2µM	nt	45µM	45µM	2.8	RGS4 inh=17
O=c1[nH]c(SCc2ccccc2)nc2c1CCCC2	i	i	i	nt	i	nt
O=C(COC(=O)CNC(=O)c1ccc(Br)cc1)Nc1nnc(-c2ccccc2)o1	i	?	i	nt	i	nt
COc1ccc2[nH]cc(CCNc3ncnc4ccc(-c5ccoc5)cc34)c2c1	nt	i[0.501 µM]	nt	i	nt	nt	RGS4 inh=?
CCOc1ccccc1NC(=O)c1c(NCc2cccs2)sc2c1CCCCC2	i	?	i	nt	i	nt
Cc1ccc2nc(N)[nH]c(=O)c2c1Sc1ccncc1	nt	?	nt	i	nt	11
CN(C)S(=O)(=O)c1cccc(NC(=S)N/N=C/c2cccc(O)c2)c1	i	i	i	i	i	nt
COc1ccc(Cc2nnc(NC(=O)c3c(-c4ccccc4)noc3C)s2)cc1	i	?	?	i	i	nt
CCCn1cnc2cc(NCc3ccccc3OCC)ccc21	?	1.8µM	40µM	nt	56µM	2.6
COc1ccc(N=Cc2nc(-c3ccccc3)oc2OC(=O)c2ccccc2)cc1	i	i	i	i	i	nt
CN(C)c1ccc(Nc2nc(-c3cccnc3)cs2)cc1	i	?	?	i	i	0.5
COc1ccc(-c2cn3c(n2)sc2cc(C(=O)NC(C)C45CC6CC(CC(C6)C4)C5)ccc23)cc1 (stereo unspecified)	i	i	i	nt	i	nt
CC(=O)c1ccc(NC(=O)CSc2ccc(-c3cccs3)nn2)cc1	i	2.8µM	i	nt	?	6.3
COC(=O)C/C=C/C(C)C(OCc1cccc(Br)c1)C(C)C(OC)C1CCCCC1 (stereo unspecified)	nt	nt	nt	i	nt	nt
C[C@@H]1OC(O[C@H]2[C@H](Oc3cc(O)c4c(=O)c(O)c(-c5ccc(O)cc5)oc4c3)O[C@H](CO)[C@@H](O)[C@@H]2O)[C@H](O)[C@H](O)[C@H]1O (stereo partly specified)	nt	nt	nt	i	nt	nt
SMILES	HP1b chromo inh	G9a inh-1	BAZ2B inh	Sfp inh	JMJD2A Tudor inh	G9a inh-2	others
CCN(CC)c1ccc(Nc2nc(-c3cccnc3)cs2)cc1	40µM	0.89µM	20µM	i	13µM	5
O=C(Nc1ccc(N2CCN(c3ccc(O)cc3)CC2)cc1)Oc1ccccc1	i	0.89µM	i	i	i	0.2
COC(=O)c1c(-c2cccs2)csc1NC(=O)COc1ccc(C(C)C)cc1	?	2.2µM	i	nt	i	8.1
Cc1ccc(C(=O)Nc2ccc(N3CCCC3)cc2)cc1	i	1.6µM	i	i	i	1.3
CN(C)c1ccc(NC(=O)Nc2ccc3snnc3c2)cc1	i	1.3µM	i	i	i	1.6
CCCCNc1c(-c2ccc(SC(C)CC)c(OC)c2)nc2ccc(Cl)cn12 (stereo unspecified)	i	nt	nt	nt	?	nt
CCCCc1nc2c(c3c1C[C@H](C)OC3)CN(C(=O)Nc1cccc(C#N)c1)CC2	nt	nt	nt	i	nt	nt
CCOc1ccccc1NC(=O)c1nnn(CC(=O)Nc2cc(C)cc(C)c2)c1N	i	i	i	i	i	nt
COc1ccc(C)cc1NC(=O)C(NCC(O)c1ccccc1)c1ccccc1 (stereo unspecified)	?	2.8µM	22µM	?	10µM	14
Cc1ccnc(NC(c2cccnc2)c2ccc3cccnc3c2O)c1 (stereo unspecified)	?	6.3µM	7.1µM	?	22µM	nt	JMJD2E confirm=32µM;FDH counter=?
COc1ccc(NC(=O)CC2C(=O)N(c3cccc(C)c3)C(=O)N2Cc2cccnc2)cc1 (stereo unspecified)	i	i	i	nt	i	nt
Cc1c(Nc2nc(-c3ccc(Cl)cc3)cs2)c(=O)n(-c2ccccc2)n1C	i	i	i	i	?	nt
O=C(/C=C/c1ccccc1)Nc1ccc(N2CCCCC2)cc1	i	2.8µM	i	i	i	2.2
CCN(CC)c1ccc(NC(=O)CN2CCN(CC(=O)Nc3ccc(F)cc3)CC2)cc1	?	2.2µM	?	i	?	2.8
CCN1CCN(c2ccc(NC(=O)c3cc4ccccc4cc3OC)cc2C)CC1	i	?	i	nt	i	3.2
CCOC(=O)N1CCc2c(sc(NCc3cccc(F)c3)c2C(=O)Nc2ccc(OC)cc2)C1	i	?	79µM	nt	10µM	2.3
Cc1ccc(NC(=S)N/N=C2/CCCCc3ccccc32)cc1	i	?	?	i	?	nt
CCOC(=O)c1nn(-c2ccc(OC)cc2)c(=O)c2c(N)scc12	i	1.1µM	50µM	10µM	?	4
CCOC(=O)C1CCN(Cc2nc(-c3ccc(OC)c(OC)c3)no2)CC1	i	i	i	i	i	nt
CCN(CC)c1ccc(NC(=O)COC(=O)C2CCN(c3ccc(C(F)(F)F)cn3)CC2)cc1	?	1.6µM	?	nt	16µM	2.8
COc1cccc(N2CCN(CC(=O)NC3=Nc4ccccc4N=C(C)C3c3ccccc3)CC2)c1 (stereo unspecified)	i	?	i	i	i	nt
O=S(=O)(c1ccc(S(=O)(=O)N2CCC3(CC2)OCCO3)cc1)N1CCCC1	i	i	i	i	i	nt
O=C(CC1Sc2ncnn2C1=O)Nc1ccc(Br)cc1 (stereo unspecified)	?	2µM	i	50µM	25µM	0.18	JMJD2E confirm=4µM;FDH counter=0.28µM
Cc1ccc(N(Cc2cc3ccccc3[nH]c2=O)C(=O)c2ccco2)c(C)c1	i	i[12.7 µM]	i	i	i	nt
